The source of these data is PubChem BioAssay (EPA / NIEHS).

The term AC50 denotes the midpoint of the concentration-response curve, whichever way the signal moves.

The structures appear in SMILES notation. Records with an inconclusive call do not appear. Active and inactive are the calls of the source. How the source made its calls: active means hit-call score of the fitted dose curve at least 0.9, where 1 is the maximum; inconclusive means response in the unintended direction; inactive means score below 0.9.

Assay [1] is described as follows: ACEA_AR_antagonist_AUC_viability: ACEA Biosciences xCELLigence Real-Time Cell Analysis on Androgen Receptor Antagonism for Viability (AID 2283776).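 Further: 22Rv1 human prostate cancer cells growing on impedance electrode plates; area under impedance growth curve at 80 h after dosing as viability; hits lower the growth signal relative to DMSO meaning cytotoxicity.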 The essentials:
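22Rv1 prostate cells, continuous dosing up to 100 uM final (0.5% DMSO max), duplicate plates. Growth measured by impedance; AUC at 80 h, loss of signal vs DMSO.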

Assay [2] can be described thus: ACEA_ER_AUC_viability: ACEA Biosciences xCELLigence Real-Time Cell Analysis on Estrogen Receptor Agonism for Viability (AID 2283782).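 Further: hit means loss of impedance signal meaning reduced cell growth or viability.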 The essentials:
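Viability endpoint: reduced impedance area under the curve relative to DMSO, recorded by real-time electrode sensing over ~80 h of continuous exposure. Duplicate plates of T47D in hormone-depleted medium; eight concentrations, 1:4 dilutions, 100 uM maximum.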

With `O=C(C(Cl)Cl)N1CCOC12CCCCC2`, the AC50 was 11 µM (active) in assay [1] and 14.5 µM (active) in assay [2]. With `c1ccc2c(c1)ccc1cc3c(ccc4ccccc43)cc12`, the AC50 in assay [1] was 0.287 µM (active). Regarding `CC(=O)OC(C)C`, the compound was called inactive in assay [1] and in assay [2]. With `CCCCCCCCO[C@@H]1O[C@H](CO)[C@@H](O)[C@H](O)[C@H]1O`, the compound was called inactive in assay [1] and in assay [2].

Consider `CCCCC/C=C\C/C=C\CCCCCCCC(=O)OC`, for which the call in assay [1] was inactive. In addition, the AC50 in assay [2] was 65.3 µM (active). For `CCCCCCC1(C)CCC(=O)O1` (centres undefined), the result in assay [1] and in assay [2] was inactive. With `OC1CCCC1`, the AC50 in assay [1] is 0.475 µM (active). Moreover, the result in assay [2] was inactive. Turning to `Cn1c([N+](=O)[O-])cnc1COC(N)=O`, the compound was classed as inactive in assay [1] and in assay [2]. With `C=C[Si](C)(C)O[Si](C)(C)C=C`, the compound was called inactive in assay [1] and in assay [2].

In the case of `CCCCCCCCCCOS(=O)(=O)O`, the compound was classed as inactive in assay [1] and in assay [2]. As to `CCCCC(CC)CCC(CC(C)C)OS(=O)(=O)O` (centres undefined), the compound was called inactive in assay [1] and in assay [2]. Turning to `CCO[Si](C)(OCC)OCC`, the call in assay [1] and in assay [2] was inactive. Consider `CN(C)c1ccc(C(=N)c2ccc(N(C)C)cc2)cc1`, for which the AC50 in assay [1] was 3.19 µM (active); in assay [2] it was 32.3 µM (active). Turning to `CC(=O)[C@H]1[C@H](C#N)C[C@H]2[C@@H]3CC=C4C[C@@H](O)CC[C@]4(C)[C@H]3CC[C@@]21C`, the compound was classed as inactive in assay [1] and in assay [2].

For `C1=Cc2ccccc2C1`, the call in assay [1] and in assay [2] was inactive.

`CCCCCCCOC(=O)CCC`: the result in assay [1] and in assay [2] was inactive.

`CCCCCCCC/C=C\CCCCCCCC(=O)O`: the compound was called inactive in assay [1]. In addition, the AC50 in assay [2] was 50 µM (active).

Consider `CCOC(=O)CC`, for which the result in assay [1] and in assay [2] was inactive. With `O=C(c1ccccc1)C1CCC1`, the AC50 in assay [1] was 0.391 µM (active). In assay [2], the compound was called inactive. `CC(C)(C)c1ccc(-c2ccc(C(C)(C)C)cc2)cc1`: the call in assay [1] and in assay [2] was inactive.
